Sampled rows, rich in hits. Any-hit rate of the full collection: about 4.3%.
Anthrax LF inh2 – anthrax lethal factor protease inhibition; inhibition, % at 10 µM; multiplex microsphere protease cleavage assay, LF; AID 588501; 360,000 compounds, 0.12% hits; P15917; also: plate controls were buffer without enzyme for full effect and enzyme alone for no effect
Target sequence (P15917 whole entry, looked up): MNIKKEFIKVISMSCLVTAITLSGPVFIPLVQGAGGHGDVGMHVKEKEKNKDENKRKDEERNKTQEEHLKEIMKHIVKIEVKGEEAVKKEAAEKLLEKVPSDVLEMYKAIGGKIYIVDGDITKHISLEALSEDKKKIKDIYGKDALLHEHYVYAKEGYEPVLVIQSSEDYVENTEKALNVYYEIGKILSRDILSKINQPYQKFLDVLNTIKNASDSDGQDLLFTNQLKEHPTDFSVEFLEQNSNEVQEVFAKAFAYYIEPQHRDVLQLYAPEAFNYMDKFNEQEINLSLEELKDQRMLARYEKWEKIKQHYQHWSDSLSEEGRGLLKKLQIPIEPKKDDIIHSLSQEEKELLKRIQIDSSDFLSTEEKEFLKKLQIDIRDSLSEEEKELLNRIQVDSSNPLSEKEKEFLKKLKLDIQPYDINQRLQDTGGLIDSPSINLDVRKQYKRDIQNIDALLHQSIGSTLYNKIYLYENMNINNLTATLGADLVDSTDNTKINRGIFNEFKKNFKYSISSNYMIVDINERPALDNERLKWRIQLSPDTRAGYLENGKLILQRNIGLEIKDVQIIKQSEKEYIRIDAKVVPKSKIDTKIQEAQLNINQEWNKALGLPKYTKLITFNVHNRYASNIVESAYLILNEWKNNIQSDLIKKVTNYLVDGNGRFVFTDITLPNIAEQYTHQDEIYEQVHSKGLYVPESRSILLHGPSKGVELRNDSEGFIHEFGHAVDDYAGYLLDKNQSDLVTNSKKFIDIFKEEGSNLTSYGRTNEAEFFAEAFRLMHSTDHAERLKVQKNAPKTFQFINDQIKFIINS
Bead autofluor – flagged as autofluorescent in microsphere protease counterscreen; compound autofluorescence counterscreen, microsphere flow cytometry; hits give high values; fluorescence intensity (concentration not given with the values); 360,000 compounds, 3.1% hits; AID 624483; in the data active = fluorescence intensity above about 16000; inconclusive = no clear call, values can overlap the other calls
BoNT A protease – BoNT A light chain protease inhibition; inhibition, % at 10 µM; 360,000 compounds, 0.17% hits; multiplex microsphere protease substrate cleavage, flow cytometry; also: plate controls were buffer without enzyme for full effect and enzyme alone for no effect
MazEF act – activators of E. coli MazEF toxin-antitoxin RNase; P0AE70; FAM/BHQ RNA-DNA oligo cleavage fluorescence, 5 h; activation, % at 20 µM; 350,000 compounds, 0.32% hits; AID 504720; in the data active = activation above about 50%
BoNT-F LC inh – inhibitors of Botulinum neurotoxin F light chain protease; Multiplex microsphere protease cleavage assay, flow cytometry; inhibition, % at 10 µM; 360,000 compounds, 0.22% hits; in the data active = inhibition above about 35%, passing the limit was not always enough; inconclusive = no clear call, values can overlap the other calls; also: plate controls were buffer without enzyme for full effect and enzyme alone for no effect
PfHsp40 rescue – rescue of PfHsp40-mediated yeast toxicity | S. cerevisiae expressing PfHsp40, growth rescue, ATP luminescence | growth rescue, % at 12.5 µM | 340,000 compounds, 0.68% hits | AID 504582; in the data active = growth rescue above about 28%, passing the limit was not always enough; inconclusive = no clear call, values can overlap the other calls;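 also: yeast W303a lacking pdr1 and pdr3 grown in galactose medium; growth measured after three days at 30 °C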
Numbers without * were called inactive; ? = inconclusive; . = no result given; + = active, no number. Rule as the data show it, unless noted: active = inhibition above about 30%; inconclusive = no clear call, values can overlap the other calls; inactive = below that.

SMILES	Anthrax LF inh2	Bead autofluor	BoNT A protease	MazEF act	BoNT-F LC inh	PfHsp40 rescue
C#CC[N+]1(CC#Cc2ccccc2)CCCCC1	-6.7	4488	-1.1	7.5	-9.6	0.1
CCOC(=O)c1nnn(-c2nonc2N)c1-c1ccccc1	-1.1	23505*	-0.2	-1.8	1.4	-0.5
CC(Oc1ccc(Cl)cc1Cl)C(=O)NNC(=O)C(=O)N1CCCC1 (stereo unspecified)	-13.2	4184	0.6	-14.9	25.8	-1.5
Cc1cc(Nc2ccc(Cl)cc2)nc(-c2ccccc2O)n1	-0.2	4048	2.3	16.5	-21.0	71.5*
CCN1CCN(C(c2cccs2)C(C)NC(=O)c2ccccc2)CC1 (stereo unspecified)	3.5	5988	-0.5	6.9	5.8	0.3
Brc1ccc(-n2c(SCc3nc4ccccc4[nH]3)nnc2-c2ccncc2)cc1	0.7	2809	0.8	-5.3	-13.0	4.5
CC(C)CN(C(=O)COC(=O)Cc1n[nH]c(=O)c2ccccc12)C1CCS(=O)(=O)C1 (stereo unspecified)	0.2	21604*	?	6.4	0.9	-0.3
COc1ccc(CCN2C(=O)CN(Cc3ccccc3)CC2=O)cc1OC	1.4	2516	-0.3	-0.6	1.0	-0.2
Cc1ccc(Cl)c2c(N=Nc3ccccc3)c(O)[nH]c12	-9.8	3404	-2.8	+	?	-0.9
CCOC(=O)c1cc2c(=O)n3ccccc3nc2n(Cc2ccc(Cl)cc2)c1=N	1.5	5669	0.7	+	-4.1	-0.2
COc1cc(C2C3=C(Nc4nc(N)[nH]c(=O)c42)c2ccccc2C3=O)ccc1O (stereo unspecified)	-7.4	3640	0.9	-5.7	2.8	0.0
O=C(O)c1cc(-c2ccc3c(c2)OCCO3)n[nH]1	4.8	4754	0.5	5.6	-4.0	-0.2
CN(C)C(CNC(=O)c1ccc(C2SCCS2)cc1)c1ccccc1 (stereo unspecified)	1.6	5570	-1.8	3.2	-8.2	0.9
Cc1ccc(N(C(=O)CS(=O)CC(=O)Nc2ccc(F)cc2)C(C)C(=O)NC(C)(C)C)cc1 (stereo unspecified)	-3.0	3391	-2.3	2.0	-31.5	0.4
O=C(O)/C=C/C(=O)NC1CC1	-8.2	4394	0.0	6.1	-5.0	-1.0
O=C1CCCC/C1=C\Nc1ccccc1C(=O)O	-1.7	19879*	6.1	1.0	9.6	-0.3
CCOC(=O)c1cc2c(=O)n3ccccc3nc2n(C(C)C)c1=NC(=O)c1c(-c2c(F)cccc2Cl)noc1C	34.5*	2502	70.8*	-6.4	23.7	2.6
CCOc1cc(C(=O)Nc2cnccn2)cc(OCC)c1OCC	-1.4	20443*	-3.2	-1.4	-2.4	0.6
COc1cc(OC)c(OC)cc1CN1CCN(c2ccccc2OC)CC1	0.9	24136*	?	-3.4	-4.6	-0.5
CCN(CC)C1=CC2=CC(=C(C#N)C#N)CCC2CC1 (stereo unspecified)	24.1	39639*	-7.6	.	61.8*	-1.2
C=CC[C@@H](Cc1ccc(F)cc1)C(=O)OC[C@H]1CCCN1C(=O)[C@@H](CC=C)CC(=O)N[C@H](CO)Cc1ccccc1	3.2	3032	0.9	-7.6	7.9	14.6
CNC(=O)c1c(I)c(C(=O)NCC(=O)Nc2c(I)c(C(=O)O)c(I)c(C(=O)NCCO)c2I)c(I)c(N(C)C(C)=O)c1I	-5.1	4274	-0.8	2.6	-13.4	0.1
COc1cc(C(=O)NCCC(=O)NCCCN2CCCCC2)cc(OC)c1OC	-5.6	25617*	-7.3	4.7	-6.4	0.2
Cc1cc(NCCCN2CCOCC2)n2nc(C)c(-c3ccccc3)c2n1	-3.8	2400	-0.4	1.6	-13.6	0.1
Cn1c(=O)c2c(nc(Br)n2CC(=O)C23CC4CC(CC(C4)C2)C3)n(C)c1=O	-2.2	16360*	0.3	12.0	-1.4	0.3
SMILES	Anthrax LF inh2	Bead autofluor	BoNT A protease	MazEF act	BoNT-F LC inh	PfHsp40 rescue
CN(C)N1C(N)=C(C#N)C(c2ccccc2F)C2=C1CC(C)(C)CC2=O (stereo unspecified)	-4.6	3804	1.9	1.6	3.8	-1.4
O=C(Nc1ccc(Cl)cc1)N1CCCN(c2ccc(C(F)(F)F)cc2[N+](=O)[O-])CC1	.	.	.	6.8	.	44.3*
CNC(=O)NC(=O)C(OC(=O)CCNS(=O)(=O)c1ccccc1)c1ccccc1 (stereo unspecified)	-10.3	18283*	-41.6	-0.6	-70.3	-1.0
CNc1nc(Oc2ccccc2C(=O)OC)nc(SC)n1	1.5	21738*	2.8	1.8	5.0	-1.1
CCOc1ccc(Br)cc1S(=O)(=O)N1CC(C)OC(C)C1 (stereo unspecified)	-21.2	15484	12.3	-3.0	20.8	0.2
Cc1cccc(-n2nnnc2SCC(=O)c2cc(C)n(CC3CCCO3)c2C)c1 (stereo unspecified)	-7.3	4434	-0.2	-1.6	-34.9	-1.2
CC(=O)c1cccc(S(=O)(=O)Nc2cccnc2)c1	2.5	4351	0.3	9.1	0.7	-1.4
Cc1ccc(Cl)cc1-c1ccc(C=Nc2ccc(N3CCOCC3)cc2)o1	-1.0	1975	-4.0	-15.6	-23.4	-0.1
O=C(O)c1cc(S(=O)(=O)N2CCCCC2)ccc1N1CCCC1	-1.7	?	-3.9	-1.6	-6.7	-0.3
CCOC(=O)CCCCC(=O)c1[nH]c(=O)[nH]c1C[n+]1ccc(C)cc1	-2.6	4458	0.4	-2.5	-1.6	0.3
NC(=O)[C@H]1CC2(CC(c3cccc(NC(=O)COc4ccc(Cl)cc4)c3)=NO2)CN1C(=O)Cc1ccc([N+](=O)[O-])cc1 (stereo partly specified)	-4.9	3035	-0.4	-11.8	-9.5	1.1
O=S(=O)(c1ccc(F)cc1)N1CCN(c2ccc(-c3ccccc3)nn2)CC1	-7.5	4132	0.7	63.1*	4.0	0.9
O=C1/C(=C/c2cccnc2)Oc2cc(OS(=O)(=O)c3ccccc3)ccc21	1.8	10783	0.2	-1.9	-1.3	-0.4
CCOc1ccc(OCCCCn2cnc3ccccc3c2=O)cc1	-2.8	3231	0.0	4.4	-0.6	1.6
CC(=O)Oc1ccc2ccccc2c1C(NC(=O)Cc1ccccc1)c1ccc(Cl)cc1 (stereo unspecified)	-5.1	4402	-0.7	-0.4	-6.8	40.4*
COc1cccc(OC)c1C(=O)NC(C)C12CC3CC(CC(C3)C1)C2 (stereo unspecified)	3.5	3724	1.0	-9.2	35.0*	83.9*
CC(C)C[C@H]1CNC(=S)N1C[C@H]1CCCN1C[C@H](Cc1ccc(O)cc1)N1C[C@H](CC(C)C)N(CCc2ccccc2)C1=S	-7.2	6088	-0.2	.	-0.5	.
CCOC(=O)c1cccc(NS(=O)(=O)c2c(C)[nH]c(C)c2C(=O)N2CCCC2)c1	-1.2	5756	1.0	-29.7	-5.3	-1.4
CN(CC(=O)Nc1nc2ccccc2s1)S(=O)(=O)c1ccc(Br)cc1	0.0	21220*	3.2	-15.5	3.5	4.2
COCCCNC(=O)CCc1c(C)c2cc3c(C)coc3cc2oc1=O	19.5	3748	-2.2	-4.2	0.7	0.9
Cc1ccccc1SCC(=O)OCC(=O)NCc1ccccc1	-6.3	3530	-0.3	-0.9	-0.9	-0.3
Cc1cc(Nc2cnc3ccccc3n2)n(-c2ccccc2)n1	-5.8	17464*	-3.9	-2.4	-12.3	-1.0
CCOc1ccc2c(c1)S/C(=C\c1cccs1)C(=O)N2	-8.4	3182	0.1	77.3*	6.0	2.8
COC(=O)c1cc2occc2n1Cc1ccc(Cl)cc1	-5.6	22264*	1.4	-14.2	-1.4	0.5
CCOC(=O)c1c(/N=C/C2C(=O)NC(=O)NC2=O)sc2c1CCC2	-3.5	3797	-1.0	123.3*	-1.8	-1.4

Screens from PubChem BioAssay.
